# Screens: PubChem BioAssay, National Center for Advancing Translational Sciences (NCATS)
# ALDH1A1 inh: qHTS Assay for Inhibitors of Aldehyde Dehydrogenase 1 (ALDH1A1); Potency, µM (series often up to 75.3 µM), for the others: at the highest dose activity, negative = inhibition, usual class: inhibitors; Aldehyde dehydrogenase 1A1 (Homo sapiens), P00352; Purified ALDH1A1, NADH fluorescence, propionaldehyde substrate; hit rate 7.3% among 220,000;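 also: potency is read from the fitted curve at half-maximal effect; plate controls were no enzyme wells and a reference inhibitor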
# Sfp inh: qHTS Assay for Inhibitors of Bacillus subtilis Sfp phosphopantetheinyl transferase (PPTase); 4'-phosphopantetheinyl transferase ffp (Bacillus subtilis), Q9F4F7; Biochemical Sfp PPTase activity, qHTS; Potency, µM, for the others: largest response in the series, negative = inhibition, hits mostly inhibitors; hit rate 3.5% among 310,000; AID 1490, 2009; active = well fitted curve in the direction sought with a large enough effect; inconclusive = small, poorly fitted or top-dose-only effect, or another doubt; inactive = no such curve, though single readings can be large; an effect the other way counts as inactive or inconclusive;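 also: the enzyme is Sfp with the accession as filed and its product quenches rhodamine fluorescence; potency is read from the fitted curve at half-maximal effect; 0% = enzyme reaction without inhibitor and -100% = no enzyme wells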
#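 Fluorescence-quenching assay with 15 nM Sfp, 5 uM rhodamine-CoA and 12.5 uM BHQ-2-labelled ybbR peptide in pH 7.6 Hepes/MgCl2 buffer. Enzyme was pre-incubated with compound for 15 min at room temperature. Rate was taken from the 30-min fluorescence change (525/598 nm).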
# RGS12 GoLoco inh: qHTS Assay for Inhibitors of RGS12 GoLoco Motif Activity (Red Fluorophore); Gai1:RGS12 GoLoco peptide FP, rhodamine, 10 min; AID 880, 2007; Guanine nucleotide-binding protein G(i) subunit alpha-1 (Homo sapiens), P63096; Potency, µM (series often up to 61.6 µM), for the others: at the top dose activity, negative = inhibition, actives largely listed as inhibitors; hit rate 0.44% among 230,000; active = well fitted inhibition curve with a large enough effect, not every such curve was filed as active; inactive = no such curve, though single readings can be large or run the other way; also: potency is read from the fitted curve at half-maximal effect; nearly all actives have a fitted effect of over 30% in size
# KDM4E inh: qHTS Assay for Inhibitors of Human Jumonji Domain Containing 2E (JMJD2E); JMJD2E catalytic domain, FDH-coupled NADH fluorescence (FDH is formaldehyde dehydrogenase); Potency, µM (highest dose often 57.1 µM), for inactives: at the highest dose activity change, negative = inhibition, usual class: inhibitors; hit rate 1.6% among 230,000;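 also: potency is read from the fitted curve at half-maximal effect; 0% = wells with enzyme and -100% = buffer wells without enzyme; nearly all actives have a fitted effect of over 50% in size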
# Target sequence (B2RXH2 1-337 limits assumed): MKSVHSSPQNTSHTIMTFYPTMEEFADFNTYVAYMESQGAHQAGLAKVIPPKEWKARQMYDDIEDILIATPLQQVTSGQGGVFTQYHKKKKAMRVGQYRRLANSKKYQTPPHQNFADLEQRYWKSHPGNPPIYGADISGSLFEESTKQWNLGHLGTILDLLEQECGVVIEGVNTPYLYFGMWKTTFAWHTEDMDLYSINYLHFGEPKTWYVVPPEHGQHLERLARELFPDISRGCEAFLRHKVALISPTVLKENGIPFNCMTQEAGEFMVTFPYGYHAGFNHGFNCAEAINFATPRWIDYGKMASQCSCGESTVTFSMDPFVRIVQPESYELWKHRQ
# NPSR antagonist: qHTS Assay for Antagonists of the Neuropeptide S Receptor: cAMP Signal Transduction. Q6W5P4. CHO-NPSR cells, cAMP TR-FRET, antagonist mode. Potency, µM (top dose mostly 38.3 µM), for the others: top-dose activity change, negative = inhibition, most hits filed as inhibitors. hit rate 1% among 220,000; active = well fitted curve in the direction sought with a large enough effect; inconclusive = small, poorly fitted or top-dose-only effect, or another doubt; inactive = no such curve, though single readings can be large; an effect the other way counts as inactive or inconclusive; also: potency is read from the fitted curve at half-maximal effect; nearly all actives have a fitted effect of over 50% in size
# Target sequence (Q6W5P4 whole entry, looked up): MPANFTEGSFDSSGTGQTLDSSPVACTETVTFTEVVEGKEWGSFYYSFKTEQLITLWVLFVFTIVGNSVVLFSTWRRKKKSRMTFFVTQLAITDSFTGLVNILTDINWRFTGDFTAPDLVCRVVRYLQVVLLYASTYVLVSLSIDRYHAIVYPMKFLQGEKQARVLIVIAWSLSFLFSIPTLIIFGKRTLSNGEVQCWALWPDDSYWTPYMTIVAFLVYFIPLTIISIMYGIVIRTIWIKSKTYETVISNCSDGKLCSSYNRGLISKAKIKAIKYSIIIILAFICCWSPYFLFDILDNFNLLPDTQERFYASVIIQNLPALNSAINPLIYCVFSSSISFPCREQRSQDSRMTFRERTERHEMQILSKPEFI
# FBPA coupling cs: qHTS Assay for Inhibitors of Fructose-1,6-bisphosphate Aldolase from Giardia Lamblia: Coupling assay counterscreen. hit rate 0.67% among 290,000. AID 2472, 2010. activity change, negative = inhibition, % at 58.2 µM, hits read low. coupling enzyme system counterscreen, AmpLite Red fluorescence; in the data active = activity change below about -30%
#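 Coupling enzymes only (glyceraldehyde-3-phosphate) + compound, at 57.5 uM final, 10 min RT; add substrate/coupling/AmpLite Red mix, 20 min RT; fluorescence ex 525/em 598 nm. Actives flag coupling-system interference.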
# * = called active by the depositor; ? = inconclusive; . = not tested or not shown; ! = a repeat was not active; [ ] = another dose, or the depositor's remark. Rows were chosen to be rich in hits. Some 8.5% of all compounds tested hit in one or more screens of this group. Unless noted, calls follow the shape of the dose curve; as a rule, active = well fitted inhibition curve with a large enough effect (not every such curve was filed as active); inconclusive = small, poorly fitted or top-dose-only effect, or another doubt; inactive = no such curve, though single readings can be large or run the other way. Unless noted, % is scaled to controls: 0 for no effect and ±100 for the full control effect.
SMILES,ALDH1A1 inh,Sfp inh,RGS12 GoLoco inh,KDM4E inh,NPSR antagonist,FBPA coupling cs
Cn1cc(C=C2C(=O)NC(=O)NC2=O)c2ccccc21,.,-28%,.,.,.,-1
CN(C(=O)COc1nc2ccccc2s1)c1ccccc1,.,-5%,.,.,.,-2
CC1=C2C(=COC(C)C2C)C(=O)C(C(=O)O)=C1O (stereo unspecified),?,-13%,7%,-26%,.,-36*
Cc1cc(C)c(-n2c(O)c(/C=N/NC(=O)c3ccncc3)c(=O)[nH]c2=O)c(C)c1,.,13%,83%,14µM*,2%,0
CC[N+](CC)(CC)CCOc1cccc(OCC[N+](CC)(CC)CC)c1OCC[N+](CC)(CC)CC,-19%,?,10µM*,-23%,3%[46.1 µM],-1
O=c1[nH]c(=O)n(CCC2=CCCCC2)c(O)c1C=NCCN1CCNCC1,14µM*,11%,89%,-4%,-1%[46.1 µM],0
O=C1NC(=O)C(=Cc2coc3ccccc3c2=O)C(=O)N1,3.5µM*,40µM*,16%,20µM*,1%,5
O=C1NC(=O)N(CC2CCCO2)C(=O)/C1=C/c1cccs1 (stereo unspecified),.,79µM*,8%,-26%,-41%,4
COc1ccc(N2C(=O)NC(=O)/C(=C\c3ccccc3[N+](=O)[O-])C2=O)cc1,19µM*,40µM*,-11%,?,-2%,1
O=C(NC1(C(F)(F)F)Oc2ccccc2O1)N1CCC2(CC1)OCCO2,?,-1%,-4%,14µM*,10%,0
CN(C)NC(=O)CCC(=O)O,1%,.,-108%,.,.,.
CC1(C)Cc2c(sc3c2C(=O)NC(c2cccnc2)N3)CO1 (stereo unspecified),?,40µM*,6%,?,-1%[46.1 µM],-5
Clc1ccccc1CNc1nc2ccccc2n2cnnc12,.,27%,10%,?,4%,1
COc1cc(O)c(C(=O)c2ccccc2)cc1S(=O)(=O)O,13µM*,13%,-5%,.,.,8
C[N+]1(C)[C@@H]2CC[C@H]1CC(OC(=O)C(CO)c1ccccc1)C2 (stereo partly specified),7%,9%,1%,6%,8%,0
CCOc1ccc(Cc2c(O)[nH]c(=O)[nH]c2=O)cc1,?,20µM*,5%,-23%,3%[46.1 µM],-16
O=C1NC(=S)NC(=O)C12C(c1ccccc1)NC(=S)NC2c1ccccc1 (stereo unspecified),-8%,?,-2%,-1%,-5%,5
CC(C)Oc1ccc(Cc2c(O)[nH]c(=O)[nH]c2=O)cc1,-10%,-14%,5%,-27%,-8%[46.1 µM],-1
O=[N+]([O-])c1cc2c(cc1CNCCc1ccc3c(c1)OCO3)OCO2,28µM*,50µM*,-7%,1%,4%,-14
Cc1ccc(S(=O)ON2CCC(C(=O)O)(c3ccccc3)CC2)cc1 (stereo unspecified),15%[13.5 µM],.,10%[14.2 µM],.,.,.
C=CCN1C(=O)NC(=O)/C(=C/c2ccoc2)C1=O,?,-29%,3%,-3%,7%,2
c1ccc(-c2cc(-c3ccccc3)[n+](-c3ccccc3)c(-c3ccccc3)c2)cc1,.,-5%,2%,?,?,1
N[C@]1(C(=O)O)CC[C@@H](C(=O)O)C1 (racemic),3%,56µM*!,5%,.,.,.
CCC[C@@H]1CC2=CC(=O)CC[C@]2(C)[C@@H]2CC[C@@]3(C)[C@H](CC[C@]3(O)CCC(=O)O)[C@H]12,6%,35%,3%,5%,.,8
c1ccc2c(CCNCc3ccc4c(c3)OCO4)c[nH]c2c1,2%,35µM*,13%,-2%,6%[46.1 µM],-11
SMILES,ALDH1A1 inh,Sfp inh,RGS12 GoLoco inh,KDM4E inh,NPSR antagonist,FBPA coupling cs
CC(=O)OCC1=C(C(=O)O)N2C(=O)[C@@H](N)[C@@H]2SC1,-9%[20.9 µM],22µM*,1%[21.6 µM],?,.,0
[O-]/[N+](=C/c1cccnc1)c1ccc(Br)cc1,1.8µM*,13µM*,7%,-3%,?,-5
FC(F)(F)c1ccc(Cl)cc1,0%,.,-13%,.,.,.
NCCCNCCCCNCCCNC(=O)Cc1ccc(O)cc1,6%[13.5 µM],18%,0%[14.2 µM],.,.,3
COc1ccc(C2C(C(=O)N3CCC4(CC3)OCCO4)c3cc(OC)c(OC)cc3C(=O)N2C)cc1 (stereo unspecified),14µM*,16%,-6%,-19%,5%[46.1 µM],1
COc1ccc(C(C)=O)cc1Cc1c(O)[nH]c(=S)[nH]c1=O,.,50µM*,.,.,.,2
CN(C)c1ccc(C=C2C(=O)NC(=O)NC2=O)cc1[N+](=O)[O-],?,25µM*,-12%,2%,5%,2
CCCc1cc2c(n1Cc1cccc(Cl)c1)C(C)C1CN(C(=O)c3ccccc3)C(C)(C(=O)OC)C21 (stereo unspecified),?,-3%,68%,-7%,.,-10
CCc1ccc(CCN2CCCCC2)nc1,-4%[13.5 µM],.,-3%[14.2 µM],.,.,.
O=c1c2ccccc2nc(CSc2ncnc3nc[nH]c23)n1-c1ccccc1Cl,-9%,-18%,19%,-1%,-10%[46.1 µM],0
c1ccc2c([C@@H]3CCN(CCN4CCOCC4)C3)c[nH]c2c1,-2%[13.5 µM],.,6%[14.2 µM],.,.,.
CNC(=O)CSP(=S)(OC)OC,?,?,3%,-5%,.,2
COc1ccccc1-c1n[nH]c(=S)n1Cc1ccco1,3%,20µM*,2%,-13%,-13%,2
CC(=O)[C@@H]1CC[C@H]2[C@@H]3CC[C@@H]4CC(=O)CC[C@]4(C)[C@H]3CC[C@]12C,?,8%,4%,.,.,.
CC1=NN(c2ccccc2)C(=O)C1/C=C1\C(=O)NC(=O)N(c2cc(C)cc(C)c2)C1=O (stereo unspecified),?,-18%,1%,-2%,-5%[46.1 µM],19
CCCCN1C(=O)/C(=C/C=C/c2ccco2)C(=O)NC1=S,16µM*,28µM*,228%,-26%,-21%[46.1 µM],4
CCN(CC)C(=O)c1ccc(NC(=O)c2ccc(-c3nn(C)c(=O)c4ccccc34)cc2)cc1,?,7%,3%,8%,46%,0
Cc1ccc(OP(=O)(Oc2ccc(C)cc2)Oc2ccc(C)cc2)cc1,8%,.,13%,.,.,.
CN1CCN(c2ccc(C=O)cc2)CC1,13µM*,25%,3%,-2%,6%[46.1 µM],0
O=C=NC1CCCCC1,28µM*!,.,-5%,.,.,.
c1ccc2ncccc2c1,.,.,-4%,.,.,.
